Source: PubChem
Sampled rows, rich in hits. Any-hit rate of the full collection: about 2.8%.
PI5P4Ka inh: blocks human PI5P4K alpha kinase activity; PI5P4Kalpha enzyme, ADP-Glo luminescence, 60 min; active compounds read low; 330,000 tested, 1.2% active; P48426; max response, %; active = max response of -50% or lower; inconclusive = between -30% and -50%; inactive = -30% or higher; also: value at the top dose of about 77 µM; % is scaled to controls: 0 for no effect and ±100 for the full control effect
Target sequence (P48426 whole entry, looked up): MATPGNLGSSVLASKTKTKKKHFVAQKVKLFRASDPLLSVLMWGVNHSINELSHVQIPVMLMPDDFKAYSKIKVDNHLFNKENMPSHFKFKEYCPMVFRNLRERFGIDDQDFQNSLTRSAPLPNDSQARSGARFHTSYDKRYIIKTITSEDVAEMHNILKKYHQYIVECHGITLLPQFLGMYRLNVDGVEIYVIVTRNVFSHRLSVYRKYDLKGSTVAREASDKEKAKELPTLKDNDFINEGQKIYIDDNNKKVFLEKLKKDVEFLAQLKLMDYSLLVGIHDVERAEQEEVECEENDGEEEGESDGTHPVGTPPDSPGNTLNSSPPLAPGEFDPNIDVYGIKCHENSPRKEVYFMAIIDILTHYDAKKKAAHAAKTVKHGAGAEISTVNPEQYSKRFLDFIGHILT
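ADP-Glo luminescence end-point read after a 60 min room-temperature kinase reaction of PI5P4Kalpha plus substrate, initiated with ATP at 5 microM final. Buffer: 0.038 M HEPES pH 7.4, EGTA, 0.1% CHAPS, 5% DMSO.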
Pol kappa inh-1: DNA polymerase kappa (human) inhibition; Q9UBT6; purified Pol kappa, fluorescent DNA synthesis assay, 10 min; Potency, µM (highest dose often 107 µM), inactives show top-dose activity, negative = inhibition, hits mostly inhibitors; 400,000 tested, 0.53% active; AID 588579; also: potency is read from the fitted curve at half-maximal effect; % is scaled to controls: 0 for no effect and ±100 for the full control effect
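Activity was followed as the change in fluorescence between reads at 0 and 10 min after starting the reaction with 50 nM substrate. Beforehand, 10 nM polymerase had been preincubated with compound for 15 min at room temperature.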
Pol eta inh-1: inhibitors of human DNA polymerase eta; Q9Y253; recombinant Pol eta, fluorescent DNA replication assay; Potency, µM (titrated, usually from 114 µM), for inactives: at the highest dose activity change, negative = inhibition, actives largely listed as inhibitors; 390,000 tested, 1.2% active; also: potency is read from the fitted curve at half-maximal effect; % is scaled to controls: 0 for no effect and ±100 for the full control effect
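Pol eta at 10 nM preincubated with compounds 15 min at room temperature; reaction started with fluorescent substrate (50 nM final) and read kinetically at 0 and 10 min.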
WRN helicase inh: inhibitors of human WRN helicase. Q14191. WRN helicase unwinding, fluorescent forked duplex, kinetic. Potency, µM (highest dose often 114 µM), inactives show top-dose activity change, negative = inhibition, most hits filed as inhibitors. 360,000 tested, 0.46% active. AID 651768; also: potency is read from the fitted curve at half-maximal effect; % is scaled to controls: 0 for no effect and ±100 for the full control effect; nearly all actives have a fitted effect of over 55% in size
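Primary qHTS, 1536-well format. 20 nM WRN + compound, 15 min RT; start with 100 nM forked fluorophore/quencher duplex, 2 mM ATP (final); kinetic read ex 525/em 598 nm.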
Pol beta inh: inhibitors of human DNA polymerase beta. P06746. Pol beta primer extension/strand displacement, fluorescence kinetic. Potency, µM (highest dose often 114 µM), without a hit: at the highest dose activity change, negative = inhibition, hits mostly inhibitors. 340,000 tested, 1.3% active; also: potency is read from the fitted curve at half-maximal effect; % is scaled to controls: 0 for no effect and ±100 for the full control effect
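Human Pol beta at 10 nM; strand-displacement substrate 50 nM final. Compound exposure 15 min at room temperature before start, reaction 10 min at room temperature.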
Pol iota inh: DNA polymerase iota (human) inhibition | Q9UNA4 | Pol iota fluorescent replication assay, 10 min | Potency, µM (titrated, usually from 115 µM), inactives show at the top dose activity, negative = inhibition, hits mostly inhibitors | 390,000 tested, 1% active | AID 588590; also: potency is read from the fitted curve at half-maximal effect
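Pol iota at 10 nM preincubated 15 min with compounds at room temperature; reaction started with fluorescent substrate, 50 nM final. Fluorescence read kinetically at 0 and 10 min; buffer-only wells as negative control.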
GALK inh confirm: confirmation of human galactokinase (GALK) inhibitors. shares compounds with Pol eta inh-1. purified GALK, Kinase-Glo ATP depletion luminescence. Potency, µM (series often up to 115 µM), for the others: at the top dose activity, negative = inhibition, hits mostly inhibitors. 150 tested, 70% active. AID 2015
Redox cycling: redox cycling activity in phenol red-HRP assay | shares compounds with Pol eta inh-1 | 150 tested, 40% active | Potency, µM (highest dose often 115 µM), for inactives: at the top dose activity change, negative = H2O2 signal, actives largely listed as inhibitors | Phenol red-HRP H2O2 redox cycling, absorbance 600 nm | AID 2035
HEK293 viability: counter-screen for GALK inhibitors: HEK293 cell cytotoxicity; Potency, µM (top dose mostly 46.1 µM), for the others: top-dose activity change, negative = cytotoxicity, actives largely listed as inhibitors; 170 tested, 10% active; AID 2547; HEK-293 viability, ATP luminescence (CellTiter-Glo), 24/48 h; shares compounds with Pol eta inh-1; also: potency is read from the fitted curve at half-maximal effect; % is scaled to controls: 0 for no effect and ±100 for the full control effect
Pol kappa inh-2: Pol kappa (human) inhibition, cherry-pick confirmation; Potency, µM, usual class: inhibitors; shares compounds with Pol eta inh-1; 920 tested, 76% active; purified Pol-kappa, fluorescent strand-displacement substrate; also: potency is read from the fitted curve at half-maximal effect
Pol eta inh-2: Pol eta (human) inhibition, cherry-pick confirmation; shares compounds with Pol eta inh-1; Pol eta primer extension, TAMRA/BHQ fluorescence, 10 min; Potency, µM, actives largely listed as inhibitors; 2,600 tested, 64% active; AID 720502; also: potency is read from the fitted curve at half-maximal effect
The depositor's hits bear a star; ? = inconclusive; . = not tested or not shown; [ ] = another dose, or the depositor's remark. Unless noted, calls follow the shape of the dose curve; as a rule, active = well fitted curve in the direction sought with a large enough effect; inconclusive = small, poorly fitted or top-dose-only effect, or another doubt; inactive = no such curve, though single readings can be large; an effect the other way counts as inactive or inconclusive.

SMILES | PI5P4Ka inh | Pol kappa inh-1 | Pol eta inh-1 | WRN helicase inh | Pol beta inh | Pol iota inh | Pol eta inh-2 | others
CCc1ccc(N=C2NC(=O)/C(=C/c3ccc(OCC(=O)O)cc3)S2)cc1 | ? | ? | 45µM* | ? | 40µM* | ? | . | Pol kappa inh-2=?
COc1cc(C)ccc1OCCSc1nc2ccc(NC(=O)c3ccccc3F)cc2s1 | . | 5% | -10% | . | 2% | 12% | .
Nc1ccc(C(CC(=O)O)n2cccc2)cc1 (stereo not drawn) | -12 | 45µM* | 25µM* | -6%[11.6 µM] | ? | 40µM* | 34*
CCCCNC(=O)CSc1nc2nc(C)c(Cc3ccccc3C)c(C)n2n1 | . | 2% | -15% | . | 10% | 16% | .
O=C(O)c1ccc(/C=N/NC(=O)c2cc3ccccc3cc2O)cc1 | ? | 50µM* | 22µM* | ? | . | 16µM* | ?
C/C(=N\NC(=O)c1cc(O)ccc1O)c1cccc(NC(=O)c2cccc(Cl)c2)c1 | ? | 79µM* | ? | -20%[11.6 µM] | ? | ? | ?
CCOC(=O)C1=C(C)N=c2s/c(=C\c3ccc(C(=O)O)cc3)c(=O)n2C1c1ccc(OC)cc1OC (stereo not drawn) | -5 | 9% | -22% | 4%[57.1 µM] | . | 25% | .
COc1ccc(-c2nc3c(=O)n(C)c(=O)nc-3n(C)n2)cc1 | . | -19% | . | . | . | -149% | .
CCOC(=O)c1c(-c2ccccc2)csc1NC(=O)c1cc(-c2cccc(OC)c2)on1 | . | 9% | -17% | . | 10% | 15% | .
O=C(/C=C/c1ccco1)c1ccc(NC(=O)C23CC4CC(CC(C4)C2)C3)cc1 | -77* | ? | 10µM* | ? | 7.1µM* | ? | ?
COC(=O)/C=C1\SC(=NC(=O)c2ccc(-c3ccccc3)cc2)NC1=O | -63* | -33% | 50µM* | -5%[11.6 µM] | . | ? | ?
Cc1ccc(C)c(NC(=O)Cn2cc(C(=O)c3ccco3)c3ccccc32)c1 | . | 0% | ? | . | ? | ? | .
CC(C)n1c(S(=O)(=O)O)nc2ccccc21 | 2 | 4% | -12% | -10% | -27% | 7% | .
Cc1ccc(C(=O)N2CCC(N3CCC(C(=O)N4CCOCC4)CC3)CC2)cc1 | 3 | . | -15% | 11% | . | . | .
Cc1cc2c(=O)n(Cc3ccco3)c(SCC(=O)NCc3ccco3)nc2s1 | . | ? | ? | -27% | ? | 35µM* | ?
Cc1nc(S/C(=C/c2ccc(-c3cc(Cl)ccc3C)o2)C(=O)O)n[nH]1 | -1 | ? | ? | -7%[11.6 µM] | ? | ? | .
Cc1ccc(S(=O)(=O)c2nc(-c3ccco3)oc2SC(C)C)cc1 | ? | -24% | 89µM* | -28% | -11% | ? | ? | Pol kappa inh-2=?
CCOC(=O)Cc1nnc(NC(=O)CSc2nnc3c(n2)[nH]c2ccccc23)s1 | -19 | 79µM* | 20µM* | ? | 18µM* | 25µM* | 43*
Cc1cc(C)n(CCc2nc3c4ccccc4nc(N4CCN(c5ccccc5)CC4)n3n2)n1 | . | -4% | 1% | . | -1% | -11% | .
COc1cccc2cc(-c3nnc(Nc4ccccc4C)s3)c(=O)oc12 | . | -4%[60.1 µM] | -9% | . | ? | 29% | .
COc1cc(/C=C2\SC(=S)N(NS(=O)(=O)c3ccc(C)cc3)C2=O)ccc1O | -68* | ? | ? | 45µM* | 40µM* | 40µM* | . | Pol kappa inh-2=?
Cn1c(=O)c(=O)n(C)c2cc(NC(=O)c3cccc(F)c3)c(Cl)cc21 | . | -5% | -1% | . | -2% | 2% | .
COc1cc(/C=C(\C#N)c2ccccn2)cc(OC)c1O | -3 | -8% | 5% | -18% | -21% | -14% | .
O=c1[nH]c(/C=C\c2cccnc2)c([N+](=O)[O-])c(=O)[nH]1 | ? | -2% | -5% | -22% | -8% | 22% | .
O=c1cc(-c2ccc(O)cc2)oc2ccc3ccccc3c12 | -13 | -24% | ? | -24% | . | 40µM* | . | Pol kappa inh-2=?
SMILES | PI5P4Ka inh | Pol kappa inh-1 | Pol eta inh-1 | WRN helicase inh | Pol beta inh | Pol iota inh | Pol eta inh-2 | others
COc1cc(C(CC(=O)N2CCCC2)c2c(OC)cc(OC)c3ccc(=O)oc23)cc(OC)c1OC (stereo not drawn) | 1 | ? | 32µM* | 1%[11.6 µM] | ? | ? | 85*
COc1cccc(-c2nc(-c3ccc(-c4ccccc4)nc3OC)no2)c1 | . | 2% | -16% | . | 4% | 14% | .
O=C(NCCc1ccc(Cl)cc1)c1ccc(CS(=O)Cc2cccc(Cl)c2)o1 (stereo not drawn) | . | -3% | -13% | . | 10% | -12% | .
Cn1c(=O)c(C(=O)COC(=O)c2cc(C3CC3)nc3ccccc23)c(N)n(Cc2ccccc2)c1=O | 2 | -7% | -4% | -2% | 32% | 5% | .
COc1ccc(/C=C/C(=O)NC(=S)Nc2ccc(S(=O)(=O)Nc3ccc(OC)nn3)cc2)cc1 | ? | -11% | 56µM* | -20%[57.1 µM] | 1% | -3% | ?
O=C(CSc1nc(-c2ccccc2)nc2cc(=O)[nH]n12)Nc1ccccc1 | . | -9%[60.1 µM] | -2% | . | ? | ? | .
